# Laboratory results reported in the supplement of paper PMC8728848.
# Only a selection was taken, and the strongest signals are over-represented in it overall.
# Key:
# Assay in all cases: glycan array binding signal (z-score within array); higher = stronger binding
# Details in all cases: glycan notation: IUPAC condensed, linker removed
# [1] = molecular target: Fuc(a1-2)Gal(b1-4)GlcNAc(b1-2)Man(a1-3)[Fuc(a1-2)Gal(b1-4)GlcNAc(b1-2)Man(a1-6)]Man(b1-4)GlcNAc(b1-4)GlcNAc
# How it was run: (§1)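 The binding signal is a Z-score computed within each array. Data were drawn from 3228 arrays in the Consortium for Functional Glycomics database, restricted to those with a known protein sequence. Scores were averaged over arrays of the same protein sequence at different concentrations or buffers, and over linkers, and negative values can be taken as non-binding.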
# [2] = molecular target: Fuc(a1-2)Gal(b1-4)GlcNAc(b1-2)[Fuc(a1-2)Gal(b1-4)GlcNAc(b1-4)]Man(a1-3)[Fuc(a1-2)Gal(b1-4)GlcNAc(b1-2)Man(a1-6)]Man(b1-4)GlcNAc(b1-4)GlcNAc
# How it was run: as §1
# [3] = molecular target: Fuc(a1-2)Gal(b1-4)GlcNAc(b1-3)Gal(b1-4)GlcNAc(b1-2)Man(a1-3)[Fuc(a1-2)Gal(b1-4)GlcNAc(b1-3)Gal(b1-4)GlcNAc(b1-2)Man(a1-6)]Man(b1-4)GlcNAc(b1-4)GlcNAc
# How it was run: as §1
# [4] = molecular target: Fuc(a1-2)Gal(b1-4)[Fuc(a1-3)]GlcNAc(b1-3)Gal(b1-4)[Fuc(a1-3)]GlcNAc(b1-3)Gal(b1-4)[Fuc(a1-3)]GlcNAc
# How it was run: as §1
# [5] = molecular target: Fuc(a1-2)Gal6S(b1-3)GlcNAc6S
# How it was run: as §1
# [6] = molecular target: Fuc(a1-2)[GalNAc(a1-3)]Gal(b1-4)GlcNAc(b1-3)Gal(b1-4)GlcNAc
# How it was run: as §1
# [7] = molecular target: Fuc(a1-2)[GalNAc(a1-3)]Gal(b1-4)GlcNAc(b1-3)GalNAc
# How it was run: as §1
# [8] = molecular target: Fuc(a1-2)[GalNAc(a1-3)]Gal(b1-4)[Fuc(a1-3)]GlcNAc
# How it was run: as §1
# [9] = molecular target: Fuc(a1-3)[GalNAc(b1-4)]GlcNAc
# How it was run: as §1
# [10] = molecular target: Gal(a1-3)Gal(b1-4)GlcNAc(b1-2)Man(a1-3)[Gal(a1-3)Gal(b1-4)GlcNAc(b1-2)Man(a1-6)]Man(b1-4)GlcNAc(b1-4)GlcNAc
# How it was run: as §1
# [11] = molecular target: Gal(a1-3)GalNAc
# How it was run: as §1
# [12] = molecular target: Gal(a1-4)Gal(b1-4)GlcNAc(b1-2)Man(a1-3)[Gal(a1-4)Gal(b1-4)GlcNAc(b1-2)Man(a1-6)]Man(b1-4)GlcNAc(b1-4)GlcNAc
# How it was run: as §1
# [13] = molecular target: Gal(b1-3)GalNAc(a1-3)[Fuc(a1-2)]Gal(b1-4)GlcNAc
# How it was run: as §1
# [14] = molecular target: Gal(b1-3)GlcNAc(a1-3)Gal(b1-4)GlcNAc
# How it was run: as §1
# [15] = molecular target: Gal(b1-3)GlcNAc(b1-2)Man(a1-3)[Gal(b1-3)GlcNAc(b1-2)Man(a1-6)]Man(b1-4)GlcNAc(b1-4)GlcNAc
# How it was run: as §1
# [16] = molecular target: Gal(b1-4)GlcNAc(a1-6)Gal(b1-4)GlcNAc
# How it was run: as §1
# [17] = molecular target: Gal(b1-4)GlcNAc(b1-2)Man(a1-3)[Gal(b1-4)GlcNAc(b1-2)Man(a1-6)]Man(b1-4)GlcNAc(b1-4)GlcNAc
# How it was run: as §1
# [18] = molecular target: Gal(b1-4)GlcNAc(b1-2)[Gal(b1-4)GlcNAc(b1-6)]Man(a1-6)[Gal(b1-4)GlcNAc(b1-2)Man(a1-3)]Man(b1-4)GlcNAc(b1-4)[Fuc(a1-6)]GlcNAc
# How it was run: as §1
# [19] = molecular target: Gal(b1-4)GlcNAc(b1-3)Gal(b1-4)GlcNAc
# How it was run: as §1
# [20] = molecular target: Gal(b1-4)GlcNAc(b1-3)Gal(b1-4)GlcNAc(b1-2)[Gal(b1-4)GlcNAc(b1-3)Gal(b1-4)GlcNAc(b1-6)]Man(a1-6)[Gal(b1-4)GlcNAc(b1-3)Gal(b1-4)GlcNAc(b1-2)Man(a1-3)]Man(b1-4)GlcNAc(b1-4)GlcNAc
# How it was run: as §1
# [21] = molecular target: Gal(b1-4)GlcNAc(b1-3)Gal(b1-4)GlcNAc(b1-3)Gal(b1-4)GlcNAc
# How it was run: as §1
# [22] = molecular target: Gal(b1-4)GlcNAc(b1-3)Gal(b1-4)GlcNAc(b1-3)GalNAc
# How it was run: as §1
# [23] = molecular target: Gal(b1-4)GlcNAc(b1-3)Gal(b1-4)GlcNAc(b1-3)[Gal(b1-4)GlcNAc(b1-3)Gal(b1-4)GlcNAc(b1-6)]GalNAc
# How it was run: as §1
# [24] = molecular target: Gal3S(b1-3)[Fuc(a1-4)]GlcNAc
# How it was run: as §1
# [25] = molecular target: Gal3S(b1-4)[Fuc(a1-3)]Glc6S
# How it was run: as §1
# [26] = molecular target: Gal6S(b1-3)GlcNAc
# How it was run: as §1
# [27] = molecular target: GalNAc(b1-4)GlcNAc(b1-2)Man(a1-3)[GalNAc(b1-4)GlcNAc(b1-2)Man(a1-6)]Man(b1-4)GlcNAc(b1-4)GlcNAc
# How it was run: as §1
# [28] = molecular target: GlcNAc(a1-4)Gal(b1-4)GlcNAc(b1-3)Gal(b1-4)GlcNAc
# How it was run: as §1
# [29] = molecular target: GlcNAc(b1-2)Man(a1-3)[GlcNAc(b1-2)Man(a1-6)]Man(b1-4)GlcNAc(b1-4)GlcNAc
# How it was run: as §1
# [30] = molecular target: GlcNAc(b1-2)[GlcNAc(b1-6)]Man(a1-6)[GlcNAc(b1-2)Man(a1-3)]Man(b1-4)GlcNAc(b1-4)GlcNAc
# How it was run: as §1
# [31] = molecular target: GlcNAc(b1-2)[GlcNAc(b1-6)]Man(a1-6)[GlcNAc(b1-2)Man(a1-3)]Man(b1-4)GlcNAc(b1-4)[Fuc(a1-6)]GlcNAc
# How it was run: as §1
# [32] = molecular target: GlcNAc(b1-3)Gal(b1-4)GlcNAc(b1-2)Man(a1-3)[GlcNAc(b1-3)Gal(b1-4)GlcNAc(b1-2)Man(a1-6)]Man(b1-4)GlcNAc(b1-4)[Fuc(a1-6)]GlcNAc
# How it was run: as §1
# [33] = molecular target: GlcNAc(b1-3)Gal(b1-4)GlcNAc(b1-3)Gal(b1-4)GlcNAc(b1-3)Gal(b1-4)GlcNAc(b1-3)Gal(b1-4)GlcNAc(b1-2)Man(a1-3)[GlcNAc(b1-3)Gal(b1-4)GlcNAc(b1-3)Gal(b1-4)GlcNAc(b1-3)Gal(b1-4)GlcNAc(b1-3)Gal(b1-4)GlcNAc(b1-2)Man(a1-6)]Man(b1-4)GlcNAc(b1-4)[Fuc(a1-6)]GlcNAc
# How it was run: as §1
# [34] = molecular target: GlcNAc(b1-3)Gal(b1-4)GlcNAc(b1-3)[GlcNAc(b1-3)Gal(b1-4)GlcNAc(b1-3)]GalNAc
# How it was run: as §1
# [35] = molecular target: GlcNAc(b1-6)GalNAc
# How it was run: as §1
# [36] = molecular target: Man(a1-2)Man(a1-3)[Man(a1-2)Man(a1-6)]Man
# How it was run: as §1
# [37] = molecular target: Man(a1-3)[Man(a1-6)]Man(b1-4)GlcNAc(b1-4)GlcNAc
# How it was run: as §1
# [38] = molecular target: Neu5Ac(a2-3)Gal(b1-3)GlcNAc(b1-2)Man(a1-3)[Neu5Ac(a2-3)Gal(b1-3)GlcNAc(b1-2)Man(a1-6)]Man(b1-4)GlcNAc(b1-4)GlcNAc
# How it was run: as §1
# [39] = molecular target: Neu5Ac(a2-3)Gal(b1-3)[GlcNAc(b1-6)]GalNAc
# How it was run: as §1
# [40] = molecular target: Neu5Ac(a2-3)Gal(b1-4)[Fuc(a1-3)]GlcNAc(b1-6)[Neu5Ac(a2-3)Gal(b1-3)]GalNAc
# How it was run: as §1
# [41] = molecular target: Neu5Ac(a2-3)[Neu5Ac(a2-6)]GalNAc
# How it was run: as §1
# [42] = molecular target: Neu5Ac(a2-6)Gal(b1-4)GlcNAc(b1-2)Man(a1-3)Man(b1-4)GlcNAc(b1-4)GlcNAc
# How it was run: as §1
# [43] = molecular target: Neu5Ac(a2-6)Gal(b1-4)GlcNAc(b1-2)Man(a1-3)[Man(a1-6)]Man(b1-4)GlcNAc(b1-4)GlcNAc
# How it was run: as §1
# [44] = molecular target: Neu5Ac(a2-6)Gal(b1-4)GlcNAc(b1-2)Man(a1-3)[Neu5Ac(a2-3)Gal(b1-4)GlcNAc(b1-2)Man(a1-6)]Man(b1-4)GlcNAc(b1-4)GlcNAc
# How it was run: as §1
# [45] = molecular target: Neu5Ac(a2-6)Gal(b1-4)GlcNAc(b1-2)Man(a1-3)[Neu5Ac(a2-6)Gal(b1-4)GlcNAc(b1-2)Man(a1-6)]Man(b1-4)GlcNAc(b1-4)[Fuc(a1-6)]GlcNAc
# How it was run: as §1
# [46] = molecular target: Neu5Ac(a2-6)Gal(b1-4)GlcNAc(b1-2)Man(a1-6)[Gal(b1-4)GlcNAc(b1-2)Man(a1-3)]Man(b1-4)GlcNAc(b1-4)GlcNAc
# How it was run: as §1
# [47] = molecular target: Neu5Ac(a2-6)Gal(b1-4)GlcNAc(b1-2)[Neu5Ac(a2-6)Gal(b1-4)GlcNAc(b1-4)]Man(a1-3)[GlcNAc(b1-4)][Neu5Ac(a2-6)Gal(b1-4)GlcNAc(b1-2)[Neu5Ac(a2-6)Gal(b1-4)GlcNAc(b1-6)]Man(a1-6)]Man(b1-4)GlcNAc(b1-4)GlcNAc
# How it was run: as §1
# [48] = molecular target: Neu5Ac(a2-6)Gal(b1-4)GlcNAc(b1-6)[Gal(b1-3)GlcNAc(b1-3)]Gal(b1-4)Glc
# How it was run: as §1
binder,measurement,setting,value
RBMC2 (Vibrio cholerae) (protein) KISVRSGFAIDAIGASASTLVGGTGGNLNAAVNVKDIKAIDLTWGKYYWGGYHLLALDFRMSNGSVISMGSKNYAYSKQTERFTVPAGSRIKGIKAWTAGWLLDGVQFELA,glycan array binding signal (z-score),[1],1.19
same,glycan array binding signal (z-score),[2],0.016
same,glycan array binding signal (z-score),[3],3.69
same,glycan array binding signal (z-score),[4],-0.273
same,glycan array binding signal (z-score),[5],-0.121
same,glycan array binding signal (z-score),[6],-0.171
same,glycan array binding signal (z-score),[7],-0.327
same,glycan array binding signal (z-score),[8],-0.4
same,glycan array binding signal (z-score),[9],-0.311
same,glycan array binding signal (z-score),[10],3.79
same,glycan array binding signal (z-score),[11],-0.276
same,glycan array binding signal (z-score),[12],4.07
same,glycan array binding signal (z-score),[13],-0.258
same,glycan array binding signal (z-score),[14],-0.3
same,glycan array binding signal (z-score),[15],3.3
same,glycan array binding signal (z-score),[16],-0.466
same,glycan array binding signal (z-score),[17],-0.184
same,glycan array binding signal (z-score),[18],0.211
same,glycan array binding signal (z-score),[19],-0.235
same,glycan array binding signal (z-score),[20],-0.097
same,glycan array binding signal (z-score),[21],-0.368
same,glycan array binding signal (z-score),[22],-0.363
same,glycan array binding signal (z-score),[23],-0.254
same,glycan array binding signal (z-score),[24],-0.327
same,glycan array binding signal (z-score),[25],-0.305
same,glycan array binding signal (z-score),[26],-0.328
same,glycan array binding signal (z-score),[27],1.47
same,glycan array binding signal (z-score),[28],-0.281
same,glycan array binding signal (z-score),[29],3.67
same,glycan array binding signal (z-score),[30],-0.232
same,glycan array binding signal (z-score),[31],-0.178
same,glycan array binding signal (z-score),[32],3.51
same,glycan array binding signal (z-score),[33],1.92
same,glycan array binding signal (z-score),[34],-0.222
same,glycan array binding signal (z-score),[35],-0.19
same,glycan array binding signal (z-score),[36],-0.48
same,glycan array binding signal (z-score),[37],4.41
same,glycan array binding signal (z-score),[38],-0.017
same,glycan array binding signal (z-score),[39],-0.155
same,glycan array binding signal (z-score),[40],-0.025
same,glycan array binding signal (z-score),[41],-0.245
same,glycan array binding signal (z-score),[42],-0.132
same,glycan array binding signal (z-score),[43],12.3
same,glycan array binding signal (z-score),[44],3.39
same,glycan array binding signal (z-score),[45],3.57
same,glycan array binding signal (z-score),[46],3.52
same,glycan array binding signal (z-score),[47],-0.425
same,glycan array binding signal (z-score),[48],-0.398
